Holding throughout (assay): PBM; 200 nM protein, PBS
Settings in all cases: dsDNA, one strand shown

Assay [1] concerns the target NKX2-5 (Homo sapiens, UniProt P52952 125-210, R139K).
The target in assay [2] is T1, NKX2-6 (Homo sapiens, UniProt A6NCS4 118-204, R150C).
T1 sequence: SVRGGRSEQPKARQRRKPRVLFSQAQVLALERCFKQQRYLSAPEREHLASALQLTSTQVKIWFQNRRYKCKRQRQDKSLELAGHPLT

For assay [3], the target named is NKX2-5 (Homo sapiens, UniProt P52952 125-210).
Assay [4] addresses T2, NKX2-6 (Homo sapiens, UniProt A6NCS4 118-204).
T2 sequence: T1 sequence with C33R

Assay [5] addresses T3, NKX2-6 (Homo sapiens, UniProt A6NCS4 118-204, F151L).
T3 sequence: T1 sequence with C33R, F34L

For assay [6], the target named is NKX3-2 (Homo sapiens, UniProt P78367 192-278, P234S).
The target of assay [7] is NKX3-2 (Homo sapiens, UniProt P78367 192-278).
The target of assay [8] is T4, NKX2-4 (Homo sapiens, UniProt Q9H2Z4 175-261, R246Q).
T4 sequence: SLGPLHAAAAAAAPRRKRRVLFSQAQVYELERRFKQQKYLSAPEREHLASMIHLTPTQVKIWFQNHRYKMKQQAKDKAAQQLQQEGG

Assay [9] deals with PITX2 (Homo sapiens, UniProt Q99697 72-157).

Numbering of substitutions follows the chain as printed.

Sequence of NKX2-5 (Homo sapiens, UniProt P52952 125-210) (P52952 125-210): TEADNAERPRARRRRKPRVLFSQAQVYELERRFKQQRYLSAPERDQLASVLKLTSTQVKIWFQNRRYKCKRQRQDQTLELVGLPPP
Sequence of NKX2-5 (Homo sapiens, UniProt P52952 125-210, R139K) (P52952 125-210 R139K): as the sequence (P52952 125-210) above, with R15K counted along it
Sequence of NKX3-2 (Homo sapiens, UniProt P78367 192-278, P234S) (P78367 192-278 P234S): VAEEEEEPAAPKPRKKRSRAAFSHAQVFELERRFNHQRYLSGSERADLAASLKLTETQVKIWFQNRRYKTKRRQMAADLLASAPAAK
Sequence of NKX3-2 (Homo sapiens, UniProt P78367 192-278) (P78367 192-278): as the sequence (P78367 192-278 P234S) above, with S43P counted along it

For CAGCGTCC, the binding signal was 8.7 upbm affinity estimate (log intensity, higher = more binding, comparable within an allelic series) in assay [1]; 9.46 upbm affinity estimate (log intensity, higher = more binding, comparable within an allelic series) in assay [2]; 8.65 upbm affinity estimate (log intensity, higher = more binding, comparable within an allelic series) in assay [3].

AAGTGGCC: the binding signal is 12.4 upbm affinity estimate (log intensity, higher = more binding, comparable within an allelic series) in assay [1]; 11.6 upbm affinity estimate (log intensity, higher = more binding, comparable within an allelic series) in [2]; 13.3 upbm affinity estimate (log intensity, higher = more binding, comparable within an allelic series) in [4]; 10.5 upbm affinity estimate (log intensity, higher = more binding, comparable within an allelic series) in assay [5]; 12.9 upbm affinity estimate (log intensity, higher = more binding, comparable within an allelic series) in assay [6]; 12.4 upbm affinity estimate (log intensity, higher = more binding, comparable within an allelic series) in [3]. In addition, in assay [7], the binding signal was 13.1 upbm affinity estimate (log intensity, higher = more binding, comparable within an allelic series).

In the case of AAGTGCCT, the binding signal was 12.4 upbm affinity estimate (log intensity, higher = more binding, comparable within an allelic series) in assay [1]; 11.7 upbm affinity estimate (log intensity, higher = more binding, comparable within an allelic series) in assay [2]; 10.8 upbm affinity estimate (log intensity, higher = more binding, comparable within an allelic series) in assay [5]; 12.5 upbm affinity estimate (log intensity, higher = more binding, comparable within an allelic series) in assay [6]; 12.3 upbm affinity estimate (log intensity, higher = more binding, comparable within an allelic series) in [3]; 12.6 upbm affinity estimate (log intensity, higher = more binding, comparable within an allelic series) in [7].

Turning to CACTTACC, the binding signal was 12.4 upbm affinity estimate (log intensity, higher = more binding, comparable within an allelic series) in [1]; 11.6 upbm affinity estimate (log intensity, higher = more binding, comparable within an allelic series) in assay [2]; 13.4 upbm affinity estimate (log intensity, higher = more binding, comparable within an allelic series) in [4]; 10.7 upbm affinity estimate (log intensity, higher = more binding, comparable within an allelic series) in assay [5]; 12.7 upbm affinity estimate (log intensity, higher = more binding, comparable within an allelic series) in assay [6]; 12.3 upbm affinity estimate (log intensity, higher = more binding, comparable within an allelic series) in assay [3]. Also, the binding signal in assay [7] is 12.8 upbm affinity estimate (log intensity, higher = more binding, comparable within an allelic series).

Consider ACTTAAGA, for which the binding signal is 12.3 upbm affinity estimate (log intensity, higher = more binding, comparable within an allelic series) in assay [1]; 13.4 upbm affinity estimate (log intensity, higher = more binding, comparable within an allelic series) in [4]; 12.9 upbm affinity estimate (log intensity, higher = more binding, comparable within an allelic series) in assay [8]; 10.8 upbm affinity estimate (log intensity, higher = more binding, comparable within an allelic series) in assay [5].

As to CCCGAGGC, the binding signal in assay [9] is 8.01 upbm affinity estimate (log intensity, higher = more binding, comparable within an allelic series); in [6], 10.3 upbm affinity estimate (log intensity, higher = more binding, comparable within an allelic series); in assay [7], 10.4 upbm affinity estimate (log intensity, higher = more binding, comparable within an allelic series).

As for CAAGTGCC, the binding signal in [5] is 10.6 upbm affinity estimate (log intensity, higher = more binding, comparable within an allelic series).

ACGGTCCA: the binding signal in [6] is 10.5 upbm affinity estimate (log intensity, higher = more binding, comparable within an allelic series); in assay [7], 10.5 upbm affinity estimate (log intensity, higher = more binding, comparable within an allelic series).

Turning to TGCGCGCA, the binding signal in assay [1] is 9.19 upbm affinity estimate (log intensity, higher = more binding, comparable within an allelic series); in assay [3], 9.1 upbm affinity estimate (log intensity, higher = more binding, comparable within an allelic series).

As for CGGTTTGC, the binding signal is 8.63 upbm affinity estimate (log intensity, higher = more binding, comparable within an allelic series) in assay [1] and 8.59 upbm affinity estimate (log intensity, higher = more binding, comparable within an allelic series) in assay [3].

Regarding ACCACTCT, the binding signal in [1] is 11.3 upbm affinity estimate (log intensity, higher = more binding, comparable within an allelic series); in [3], 11.2 upbm affinity estimate (log intensity, higher = more binding, comparable within an allelic series).

In the case of CACGTCCC, the binding signal is 8.94 upbm affinity estimate (log intensity, higher = more binding, comparable within an allelic series) in [1] and 8.96 upbm affinity estimate (log intensity, higher = more binding, comparable within an allelic series) in assay [3].

For ACTGGCCC, the binding signal in [1] was 8.91 upbm affinity estimate (log intensity, higher = more binding, comparable within an allelic series); in assay [3], 8.87 upbm affinity estimate (log intensity, higher = more binding, comparable within an allelic series).

For CGGACCCC, the binding signal in [1] was 9.12 upbm affinity estimate (log intensity, higher = more binding, comparable within an allelic series); in assay [3], 9.03 upbm affinity estimate (log intensity, higher = more binding, comparable within an allelic series).

Take AACGCGGA: the binding signal in assay [1] was 8.76 upbm affinity estimate (log intensity, higher = more binding, comparable within an allelic series); in assay [3] it was 8.8 upbm affinity estimate (log intensity, higher = more binding, comparable within an allelic series).

For the sequence CAATACTC, the binding signal was 10.2 upbm affinity estimate (log intensity, higher = more binding, comparable within an allelic series) in [1] and 10.2 upbm affinity estimate (log intensity, higher = more binding, comparable within an allelic series) in assay [3].

In the case of CGCGCAGC, the binding signal in [1] was 8.7 upbm affinity estimate (log intensity, higher = more binding, comparable within an allelic series); in assay [3] it was 8.72 upbm affinity estimate (log intensity, higher = more binding, comparable within an allelic series).

Consider CCGCACGG, for which the binding signal in [1] is 8.63 upbm affinity estimate (log intensity, higher = more binding, comparable within an allelic series); in assay [3], 8.62 upbm affinity estimate (log intensity, higher = more binding, comparable within an allelic series).

In the case of GGCTATTA, the binding signal in assay [1] was 10.7 upbm affinity estimate (log intensity, higher = more binding, comparable within an allelic series); in assay [3] it was 10.6 upbm affinity estimate (log intensity, higher = more binding, comparable within an allelic series).

Turning to CCAACGCA, the binding signal was 8.88 upbm affinity estimate (log intensity, higher = more binding, comparable within an allelic series) in assay [1] and 8.96 upbm affinity estimate (log intensity, higher = more binding, comparable within an allelic series) in assay [3].

With AGACCGCG, the binding signal in assay [1] is 8.9 upbm affinity estimate (log intensity, higher = more binding, comparable within an allelic series); in [3], 8.83 upbm affinity estimate (log intensity, higher = more binding, comparable within an allelic series).

As to CACTAAAG, the binding signal was 10.9 upbm affinity estimate (log intensity, higher = more binding, comparable within an allelic series) in assay [1] and 10.8 upbm affinity estimate (log intensity, higher = more binding, comparable within an allelic series) in [3].

As for ATAAGATG, the binding signal in assay [1] was 10.5 upbm affinity estimate (log intensity, higher = more binding, comparable within an allelic series); in assay [3] it was 10.6 upbm affinity estimate (log intensity, higher = more binding, comparable within an allelic series).

As for CCCGTAGC, the binding signal in assay [1] was 8.54 upbm affinity estimate (log intensity, higher = more binding, comparable within an allelic series); in assay [3] it was 8.55 upbm affinity estimate (log intensity, higher = more binding, comparable within an allelic series).

On to GCAAAGTA, for which the binding signal in assay [1] is 10.7 upbm affinity estimate (log intensity, higher = more binding, comparable within an allelic series); in assay [3] it was 10.8 upbm affinity estimate (log intensity, higher = more binding, comparable within an allelic series).

For the sequence AACGGTGG, the binding signal was 9.06 upbm affinity estimate (log intensity, higher = more binding, comparable within an allelic series) in assay [1] and 8.98 upbm affinity estimate (log intensity, higher = more binding, comparable within an allelic series) in [3].

Regarding CTCTTATC, the binding signal in [1] was 11.5 upbm affinity estimate (log intensity, higher = more binding, comparable within an allelic series); in assay [3], 11.4 upbm affinity estimate (log intensity, higher = more binding, comparable within an allelic series).

As for ACTCTACT, the binding signal in assay [1] was 10.7 upbm affinity estimate (log intensity, higher = more binding, comparable within an allelic series); in assay [3], 10.8 upbm affinity estimate (log intensity, higher = more binding, comparable within an allelic series).

With CACAGCCG, the binding signal in [1] was 8.68 upbm affinity estimate (log intensity, higher = more binding, comparable within an allelic series); in [3], 8.68 upbm affinity estimate (log intensity, higher = more binding, comparable within an allelic series).

On to CGGCCAGC, for which the binding signal in assay [1] is 8.6 upbm affinity estimate (log intensity, higher = more binding, comparable within an allelic series); in assay [3] it was 8.71 upbm affinity estimate (log intensity, higher = more binding, comparable within an allelic series).

For the sequence CTAGTACA, the binding signal is 10.5 upbm affinity estimate (log intensity, higher = more binding, comparable within an allelic series) in [1] and 10.6 upbm affinity estimate (log intensity, higher = more binding, comparable within an allelic series) in [3].

AACGTGGG: the binding signal in assay [1] was 8.65 upbm affinity estimate (log intensity, higher = more binding, comparable within an allelic series); in assay [3], 8.69 upbm affinity estimate (log intensity, higher = more binding, comparable within an allelic series).

In the case of CACTGCCG, the binding signal is 9 upbm affinity estimate (log intensity, higher = more binding, comparable within an allelic series) in [1] and 8.89 upbm affinity estimate (log intensity, higher = more binding, comparable within an allelic series) in assay [3].

Turning to CAGTTGGC, the binding signal in [1] is 8.87 upbm affinity estimate (log intensity, higher = more binding, comparable within an allelic series); in assay [3] it was 8.7 upbm affinity estimate (log intensity, higher = more binding, comparable within an allelic series).

Take CACTAAGC: the binding signal in assay [1] is 10.7 upbm affinity estimate (log intensity, higher = more binding, comparable within an allelic series); in assay [3], 10.6 upbm affinity estimate (log intensity, higher = more binding, comparable within an allelic series).

Turning to AAAGTGCC, the binding signal in assay [1] is 11.6 upbm affinity estimate (log intensity, higher = more binding, comparable within an allelic series); in assay [3], 11.7 upbm affinity estimate (log intensity, higher = more binding, comparable within an allelic series).

For ATAAGCGG, the binding signal in [1] was 10.3 upbm affinity estimate (log intensity, higher = more binding, comparable within an allelic series); in assay [3] it was 10.3 upbm affinity estimate (log intensity, higher = more binding, comparable within an allelic series).

For TCACTCGA, the binding signal was 10.9 upbm affinity estimate (log intensity, higher = more binding, comparable within an allelic series) in assay [1] and 10.9 upbm affinity estimate (log intensity, higher = more binding, comparable within an allelic series) in assay [3].

In the case of CCGGGCCA, the binding signal in assay [1] was 9.01 upbm affinity estimate (log intensity, higher = more binding, comparable within an allelic series); in assay [3], 8.94 upbm affinity estimate (log intensity, higher = more binding, comparable within an allelic series).

For the sequence CGGCGAAC, the binding signal in [1] was 8.65 upbm affinity estimate (log intensity, higher = more binding, comparable within an allelic series); in assay [3] it was 8.62 upbm affinity estimate (log intensity, higher = more binding, comparable within an allelic series).

Turning to ATAAGTGA, the binding signal in [1] was 12.2 upbm affinity estimate (log intensity, higher = more binding, comparable within an allelic series); in [3] it was 12 upbm affinity estimate (log intensity, higher = more binding, comparable within an allelic series).

Consider AGCACTAG, for which the binding signal in assay [1] is 10.6 upbm affinity estimate (log intensity, higher = more binding, comparable within an allelic series); in assay [3], 10.6 upbm affinity estimate (log intensity, higher = more binding, comparable within an allelic series).

Take CTGATCAG: the binding signal in assay [1] is 8.97 upbm affinity estimate (log intensity, higher = more binding, comparable within an allelic series); in assay [3], 8.87 upbm affinity estimate (log intensity, higher = more binding, comparable within an allelic series).

With GCAACGCA, the binding signal in [1] is 9.03 upbm affinity estimate (log intensity, higher = more binding, comparable within an allelic series); in assay [3], 8.99 upbm affinity estimate (log intensity, higher = more binding, comparable within an allelic series).

Regarding CCTGGCAG, the binding signal is 8.78 upbm affinity estimate (log intensity, higher = more binding, comparable within an allelic series) in [1] and 8.78 upbm affinity estimate (log intensity, higher = more binding, comparable within an allelic series) in assay [3].

With GGCAAGCC, the binding signal is 8.94 upbm affinity estimate (log intensity, higher = more binding, comparable within an allelic series) in assay [1] and 8.92 upbm affinity estimate (log intensity, higher = more binding, comparable within an allelic series) in [3].

For the sequence GCTGCGAC, the binding signal in [1] was 8.9 upbm affinity estimate (log intensity, higher = more binding, comparable within an allelic series); in [3], 8.94 upbm affinity estimate (log intensity, higher = more binding, comparable within an allelic series).
